An excerpt weighted towards active compounds, which were near 2.7% of everything screened.
Wnt act: Wnt/beta-catenin pathway activation; Wnt/beta-catenin reporter cell assay, activator, plate reader; activation, % at 9.35 µM; hit rate 1.2% among 300,000; AID 743398; in the data active = activation above about 30%, passing the limit was not always enough;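 also: 0% = neutral control wells and 100% = positive control wells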
Env fusion inh: HIV envelope-mediated fusion inhibition; HeLa-JRFL Env/CEM21 cell fusion, luciferase; inhibition, % at 12.3 µM; hit rate 1.1% among 360,000; AID 651610;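 active = mean replicate inhibition score of at least 50 and every replicate individually at or above 50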;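 also: 0% = plate neutral controls and 100% = maraviroc near 300 nM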
INS-1E GSIS act: primary screen for activators of insulin secretion dependent on glucose, INS-1E cells, GLuc reporter luminescence | activation, % at 16.6 µM | hit rate 0.61% among 370,000 | INS-1E GLuc reporter insulin secretion, 2-3 h | AID 743287;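 active = lowest replicate activation of at least 40%, so every replicate reaches that level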;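 also: 0% = median of neutral control wells and 100% = median of IBMX positive control wells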
F508del corr: correctors of CFTR F508del function in bronchial epithelial cells. CFBE cells, YFP halide quenching; stimulated with forskolin plus potentiator P3; % fluorescence drop versus neutral controls. activity (quench increase), % at 7.58 µM. hit rate 0.36% among 350,000;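 active = mean added fluorescence quench of at least 8% versus neutral control, with both replicates also reaching 8%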;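 also: cells transiently co-express mutant CFTR-F508del with the halide-sensitive YFP; corrector assay measuring rescue of mutant channel to the surface after 24 h compound exposure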
MITF act: increases MITF-driven TRPM1 promoter luciferase signal. SK-MEL-5 TRPM1-promoter luciferase, 24 h; % of positive control, neutral wells = 0. activation, % at 12.5 µM. hit rate 0.75% among 300,000. AID 588334;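 active = mean activation of at least 80% with every replicate also reaching 80%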;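 also: 0% = neutral control wells and 100% = parthenolide positive control wells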
The depositor's hits bear a star; [ ] = dose if it differs, or a comment.

Results for CO[C@H](C(=O)N(C)C[C@@H]1OCc2ccccc2-c2c(n(C)c3ccccc23)C(=O)N([C@H](C)CO)C[C@@H]1C)c1ccccc1 ?
Wnt act: 1.5; Env fusion inh: 77.8*; INS-1E GSIS act: 14.9; F508del corr: -1.0

How did O=C(/C=C/c1ccc2c(c1)OCO2)c1ccc[nH]1 do in these assays?
Wnt act: 42.4*; Env fusion inh: -179.9; INS-1E GSIS act: 13.7; MITF act: 53.2

How did COc1cccc(S(=O)(=O)Nc2ccc3c(c2)[C@@H]2C[C@@H](CC(=O)O)O[C@@H](CO)[C@@H]2O3)c1 do in these assays?
Env fusion inh: -30.9[16.7 µM]; INS-1E GSIS act: 4.0; F508del corr: 1.5

Results for C[C@H](C(=O)N(C)C[C@H]1OCc2ccccc2-c2ccccc2C(=O)N([C@H](C)CO)C[C@@H]1C)c1ccccc1 ?
INS-1E GSIS act: -4.6

Results for O=C1C(N2CCOCC2)=C(n2nnc3ccccc32)C(=O)c2ccccc21 ?
Wnt act: -21.1; Env fusion inh: 80.4*; MITF act: -97.3

What do the screens show for `CC(=O)c1sc(NC(=O)c2ccc(Cl)cc2)nc1C`?
Wnt act: -1.6; Env fusion inh: -61.2; INS-1E GSIS act: -9.7; F508del corr: 2.8; MITF act: 88.5*

What do the screens show for `COc1ccc(/C=C2\CCC(C3CCCC3)C2=O)cc1OC` (stereo unspecified)?
Wnt act: 33.5*; Env fusion inh: 19.8; INS-1E GSIS act: 4.4; F508del corr: -1.0; MITF act: 73.6

Results for O=C(C[C@H]1C[C@H]2c3cc(NC(=O)c4ccc5c(c4)OCO5)ccc3O[C@H]2[C@H](CO)O1)NCc1ccc(Oc2ccccc2)cc1 ?
Env fusion inh: 73.1*[16.7 µM]; INS-1E GSIS act: 3.0; F508del corr: -1.8

Results for C[C@@H]1CN([C@H](C)CO)C(=O)c2cc(N(C)C)ccc2O[C@@H](C)CCCCO[C@H]1CN(C)C(=O)Nc1ccccc1 ?
Env fusion inh: 22.7[16.7 µM]; INS-1E GSIS act: -9.6; F508del corr: -1.0

Results for O=C(Nc1ccccc1)c1ccc(S(=O)(=O)N2CCC(C(=O)O)CC2)cc1 ?
Wnt act: 1.2; Env fusion inh: 15.5; INS-1E GSIS act: 0.7; F508del corr: 0.6; MITF act: 4.9

What do the screens show for `CCC(=O)OCCNc1cc(Sc2nc3ccccc3s2)c2nonc2c1[N+](=O)[O-]`?
Wnt act: -1.2; Env fusion inh: -156.0; INS-1E GSIS act: 17.8; MITF act: -57.8

What do the screens show for `COc1ccc(-c2ccc([C@@H]3[C@H](C#N)N(C(=O)NC4CCCC4)[C@H]3CO)cc2)cc1`?
Env fusion inh: 1.0[16.7 µM]; INS-1E GSIS act: -8.9; F508del corr: 1.5

What do the screens show for `O=[N+]([O-])c1ccc(C2CCCC/C2=N\OCc2cccc(F)c2)c([N+](=O)[O-])c1` (stereo unspecified)?
Env fusion inh: 84.8*; MITF act: 2.0

What do the screens show for `C=CCc1ccccc1OCC(=O)O`?
Wnt act: 33.6*; Env fusion inh: 11.8; INS-1E GSIS act: -4.7; F508del corr: -1.3; MITF act: -11.0

How did CCNC(=O)C[C@H]1CC[C@@H]2[C@H](COc3ccc(NC(=O)Cc4cccs4)cc3C(=O)N2C)O1 do in these assays?
Env fusion inh: -5.1[16.7 µM]; INS-1E GSIS act: 1.2; F508del corr: -1.1

Results for NC(=O)c1ncn([C@@H]2O[C@H](C(=O)N3CCN(CC(=O)Nc4ccccn4)CC3)[C@@H](O)[C@H]2O)n1 ?
Wnt act: -2.8; Env fusion inh: -9.6; INS-1E GSIS act: 12.9; F508del corr: -1.7

What do the screens show for `CCOc1ccc(C(=O)Nc2cccc(-c3ccc(N4CCOCC4)nn3)c2)cc1OCC`?
Wnt act: 22.4; Env fusion inh: -14.1; INS-1E GSIS act: 1.5; F508del corr: 0.1; MITF act: 106.3*

How did CCCNC(=O)Nc1ccc2c(c1)C(=O)N(C)C[C@H](OC)[C@H](C)CN(CCC(F)(F)F)[C@@H](C)CO2 do in these assays?
INS-1E GSIS act: -1.8; F508del corr: -0.5

What do the screens show for `C[C@@H]1CN([C@H](C)CO)C(=O)c2cccc(NS(=O)(=O)c3ccc(F)cc3)c2O[C@H]1CN(C)S(=O)(=O)c1cn(C)cn1`?
Env fusion inh: -16.6[16.7 µM]; INS-1E GSIS act: 10.8; F508del corr: -1.4

What do the screens show for `O=C(CN1CCCCC1)NC(=O)NC1CCCC1`?
Wnt act: -9.9; Env fusion inh: 4.9; INS-1E GSIS act: 3.9; F508del corr: -1.8; MITF act: 10.9

Results for O=C(Nc1cc2c3c(c1)CC(=O)N3CCC2)c1ccc(Cl)cc1 ?
Wnt act: 8.3; Env fusion inh: 84.6*; INS-1E GSIS act: -1.1; F508del corr: 1.3; MITF act: 30.9

How did C[C@@H]1CN(C)C(=O)Cc2ccccc2O[C@@H]1CN(C)C(=O)OC(C)(C)C do in these assays?
INS-1E GSIS act: 16.1

Results for Fc1ccc2cnc(-c3ccccc3)c(-c3cc(C(F)(F)F)cc(C(F)(F)F)c3)c2c1 ?
Wnt act: -14.8; Env fusion inh: 34.1; INS-1E GSIS act: -4.7; F508del corr: 1.6; MITF act: -5.7

What do the screens show for `Cc1cc(NCc2ccccn2)n2nc(C)c(-c3ccccc3)c2n1`?
Wnt act: -0.9; Env fusion inh: 2.2; INS-1E GSIS act: -10.5; F508del corr: 11.7*

How did O=C(NCC[C@@H]1CC[C@@H](NS(=O)(=O)Cc2ccccc2)[C@@H](CO)O1)C1CCCC1 do in these assays?
Env fusion inh: 1.6[16.7 µM]; INS-1E GSIS act: 1.4; F508del corr: -0.7

Screening data deposited in PubChem BioAssay by Broad Institute.
